Among the test systems are EKVX NSCLC; SN12C renal; UO-31 renal; TK-10 renal; CAKI-1 renal; CCRF-CEM leukemia; MOLT-4 leukemia; SR leukemia; RPMI-8226 leukemia; OVCAR-8 ovarian; OVCAR-5 ovarian; OVCAR-4 ovarian; SK-OV-3 ovarian; IGROV1 ovarian; OVCAR-3 ovarian; ACHN renal; A498 renal; HS 578T breast; NCI/ADR-RES ovarian.
Common to all, as to assay: NCI-60 one-dose screen, 48 h (100 = growth as untreated, 0 = no growth, -100 = all killed)
What all share (details): 10 µM unless noted

The source of these data is PubChem BioAssay (NCI).

The panel holds about 83,000 compounds, 20% with a hit somewhere; the sample as a whole holds those more often.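 Negative percent growth values reflect cell death: -40 means 40% of the cells present at the start died, and -100 means all died.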 Values without a mark were called inactive. Active and inactive are the calls of the source. Rule for the calls: active = growth percent below 10; inactive = the rest.

As to `O=C(c1ccccc1)C(O)C(Br)(CBr)c1ccccc1` (stereo not given), the growth with EKVX NSCLC is 108%; in the experiment on SN12C renal it was 91.6%; in the experiment on UO-31 renal, 96.3%; in the experiment with TK-10 renal, 87.6%; in the experiment with CAKI-1 renal it was 102%; in the experiment with CCRF-CEM leukemia, 50%. The growth is 75.1% in the experiment on MOLT-4 leukemia; 59.3% in the experiment with SR leukemia; 73.6% in the experiment with RPMI-8226 leukemia; 93.2% with OVCAR-8 ovarian; 99.6% in the experiment with OVCAR-5 ovarian; 90.8% with OVCAR-4 ovarian. The growth was 114% in the experiment on SK-OV-3 ovarian, 90.9% in the experiment on IGROV1 ovarian and 89.7% with OVCAR-3 ovarian.

Turning to `COc1cc(NCc2ccc3nc(N)nc(N)c3c2C)cc(OC)c1OC` (tested in a mixture with another compound), the growth is 55.8% in the experiment on EKVX NSCLC; 44.7% in the experiment with SN12C renal; 34.9% in the experiment on UO-31 renal; 31.1% with TK-10 renal; 23.8% with ACHN renal; 25.4% with CAKI-1 renal. The growth was 32.9% in the experiment with A498 renal; 19.9% with CCRF-CEM leukemia; 20.6% in the experiment with MOLT-4 leukemia; 31.7% in the experiment on SR leukemia; 41.7% in the experiment on RPMI-8226 leukemia; 36.9% in the experiment on OVCAR-5 ovarian. Moreover, the growth in the experiment with SK-OV-3 ovarian was 58%; in the experiment with IGROV1 ovarian, -10.2% (active); with OVCAR-3 ovarian, 55.3%; in the experiment with HS 578T breast, 44.1%; in the experiment on NCI/ADR-RES ovarian it was 32.2%.

For `S=C(S)OCN1CCOCC1`, the growth with EKVX NSCLC is 97.4%; with SN12C renal it was 103%; with UO-31 renal, 75.9%; with TK-10 renal, 97.9%; with ACHN renal, 100%; in the experiment on CAKI-1 renal, 92.6%. For the same compound, the growth in the experiment on A498 renal is 70.6%; in the experiment on CCRF-CEM leukemia it was 59%; in the experiment with MOLT-4 leukemia, 92.5%; in the experiment on SR leukemia it was 65.2%; in the experiment on RPMI-8226 leukemia, 100%; with OVCAR-8 ovarian, 88%. Also, the growth was 97.6% with OVCAR-5 ovarian; 56.5% with OVCAR-4 ovarian; 98.9% in the experiment on SK-OV-3 ovarian; 56.5% in the experiment with IGROV1 ovarian; 118% with OVCAR-3 ovarian; 96.2% with NCI/ADR-RES ovarian.

For `O=C1C=C(Cl)C(=O)c2ccccc21`, the growth in the experiment on SN12C renal is 101%; with UO-31 renal, 60.8%; in the experiment on TK-10 renal, 152%; in the experiment on ACHN renal, 38%; with CAKI-1 renal, 90.6%; in the experiment with A498 renal it was 118%. For the same compound, the growth is 53.3% in the experiment with CCRF-CEM leukemia; 37.4% in the experiment on MOLT-4 leukemia; 94.7% with SR leukemia; 84.7% with RPMI-8226 leukemia; 91.6% in the experiment on OVCAR-8 ovarian; 113% with OVCAR-5 ovarian. Further, the growth in the experiment with OVCAR-4 ovarian is 92.5%; in the experiment on SK-OV-3 ovarian, 94.7%; with IGROV1 ovarian, 92.3%; in the experiment with OVCAR-3 ovarian it was 89.8%; in the experiment with HS 578T breast, 111%.

As to `C(=N\Nc1ccc2ccccc2n1)/c1ccccn1`, the growth is 20.7% in the experiment with EKVX NSCLC; 17.7% with SN12C renal; -29.8% (active) in the experiment on UO-31 renal; 48% with TK-10 renal; 2.92% (active) with CAKI-1 renal; 26.7% in the experiment on A498 renal. The growth in the experiment with CCRF-CEM leukemia was 16.9%; in the experiment on MOLT-4 leukemia, 6.6% (active); with SR leukemia, 6.86% (active); in the experiment on RPMI-8226 leukemia it was 25.1%; in the experiment with OVCAR-8 ovarian, 18.5%; in the experiment with OVCAR-5 ovarian it was 47.4%. Also, the growth in the experiment on OVCAR-4 ovarian is 22.2%; in the experiment on SK-OV-3 ovarian, 26.1%; in the experiment on IGROV1 ovarian it was 2.7% (active); in the experiment with OVCAR-3 ovarian it was 44.7%; with HS 578T breast it was 38.4%.

On to `Oc1ccc(Cl)cc1C(c1cc(Cl)ccc1O)C(Cl)(Cl)Cl`, for which the growth in the experiment with EKVX NSCLC is 13.7%; in the experiment with SN12C renal, -4.47% (active); in the experiment on TK-10 renal, 77.5%; with ACHN renal, -7.96% (active); in the experiment with CAKI-1 renal, 36.8%; in the experiment with A498 renal, 23.4%. The growth in the experiment on CCRF-CEM leukemia was 19.1%; with MOLT-4 leukemia, 2.12% (active); in the experiment on SR leukemia, -25.2% (active); in the experiment with RPMI-8226 leukemia, 11.5%; in the experiment on OVCAR-8 ovarian it was 29.6%; in the experiment on OVCAR-5 ovarian, 8.25% (active). For the same compound, the growth was 20.6% in the experiment with OVCAR-4 ovarian; 32% with SK-OV-3 ovarian; 56% in the experiment with IGROV1 ovarian; -16.9% (active) with OVCAR-3 ovarian; 0.476% (active) with HS 578T breast; 4.17% (active) in the experiment on NCI/ADR-RES ovarian.

As for `O=[n+]1c2ccccc2n([O-])c2cc(Cl)ccc21`, the growth in the experiment on SN12C renal was 62.3%; in the experiment with UO-31 renal, 55.7%; in the experiment on TK-10 renal it was 102%; with ACHN renal, 20.7%; in the experiment on CAKI-1 renal, 19.3%; in the experiment with A498 renal, 81.6%. Besides, the growth in the experiment on CCRF-CEM leukemia is -6.38% (active); with MOLT-4 leukemia, -30.4% (active); with SR leukemia, 1.27% (active); in the experiment with RPMI-8226 leukemia, 73.8%; with OVCAR-8 ovarian, 43%; in the experiment on OVCAR-5 ovarian, 108%. The growth with OVCAR-4 ovarian is 40.3%; with SK-OV-3 ovarian, 87.7%; in the experiment with IGROV1 ovarian it was 65.6%; with OVCAR-3 ovarian, 44.6%; in the experiment on HS 578T breast, 88.8%; in the experiment on NCI/ADR-RES ovarian, 59.6%.

`C=C(C(N)=O)C(N)C(=O)O` (stereo not given): the growth in the experiment with SN12C renal was 108%; in the experiment with UO-31 renal it was 97.6%; in the experiment with TK-10 renal, 109%; with ACHN renal, 108%; in the experiment on CAKI-1 renal it was 116%; with A498 renal, 113%. Moreover, the growth in the experiment with SR leukemia was 83.4%; with RPMI-8226 leukemia, 104%; in the experiment on OVCAR-8 ovarian it was 108%; in the experiment on OVCAR-5 ovarian, 113%; in the experiment with OVCAR-4 ovarian, 115%; in the experiment on SK-OV-3 ovarian it was 112%. The growth in the experiment on IGROV1 ovarian was 99.8%; with OVCAR-3 ovarian it was 105%; with HS 578T breast, 114%; in the experiment on NCI/ADR-RES ovarian, 112%.

Consider `O=C1C(=O)c2cc([N+](=O)[O-])ccc2-c2ccccc21`, for which the growth was -88.9% (active) in the experiment with SN12C renal; -85.2% (active) with TK-10 renal; -68.6% (active) in the experiment on CAKI-1 renal; 110% with A498 renal; 0.151% (active) in the experiment on MOLT-4 leukemia; -7.48% (active) in the experiment with SR leukemia. In addition, the growth in the experiment with RPMI-8226 leukemia was -42.1% (active); in the experiment on OVCAR-8 ovarian, -58.6% (active); in the experiment with OVCAR-5 ovarian, -79.2% (active); with OVCAR-4 ovarian, -97.6% (active); in the experiment with SK-OV-3 ovarian, 55.7%; with IGROV1 ovarian, -72.5% (active). In addition, the growth in the experiment on OVCAR-3 ovarian was -94% (active); with NCI/ADR-RES ovarian it was -74.2% (active).
